Screening results from PubChem BioAssay.
Most compounds without a hit are left out; they make up all but 4.1% or so of the library.
hgDAF-12 ag – activates the H. glycines DAF-12 receptor ligand-binding domain; HEK293 GAL4-hgDAF12 UAS-luciferase reporter, agonist luminescence; normalized to butyrate control; AID 687014; 370,000 tested, 1.8% active; activation, % at 6.8 µM;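 active = activation above a cutoff set at the mean of all screened compounds plus 3 SD, cut at about 10% in these data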;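 note: 0% = DMSO wells and 100% = sodium butyrate wells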
hcDAF-12 act – activates DAF-12 receptor from parasite H. contortus; AID 652067; 370,000 tested, 1.4% active; activation, % at 6.8 µM; HEK293 hcDAF-12 lit1-tk-luc reporter, luminescence; 0% DMSO, 100% Δ7-dafachronic acid;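 active = activation above the mean of all tested compounds plus 3 SD, cut at about 5.5% in these data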;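 note: 100% = response to 3 µM Δ7-dafachronic acid high control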
DAX1 inh-1 – blocks DAX1 repression of SF-1 activated StAR promoter. HEK293T StAR-luciferase reporter, SF-1/DAX-1 repression relief. inhibition, % at 6.8 µM. 370,000 tested, 1.1% active. AID 652010;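 active = inhibition above the mean over all tested compounds plus 3 SD, cut at about 3.6% in these data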;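 note: 0% = DAX-1 cells with DMSO and 100% = cells lacking DAX-1 with DMSO; higher inhibition means more luminescence from relief of DAX-1 repression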
DAX1 inh-2 – inhibits human nuclear receptor DAX1; HEK293 Gal4-DAX1 luciferase reporter, luminescence; inhibition, % at 6.75 µM; 340,000 tested, 0.99% active;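 active = inhibition above the mean over all tested compounds plus 3 SD, cut at about 4.2% in these data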;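 note: 0% = DAX1-transfected cells with DMSO and 100% = empty-vector control cells with DMSO; inhibition shows as a rise in luminescence from relieved DAX1 repression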
Target sequence (P51843 207-470 limits assumed): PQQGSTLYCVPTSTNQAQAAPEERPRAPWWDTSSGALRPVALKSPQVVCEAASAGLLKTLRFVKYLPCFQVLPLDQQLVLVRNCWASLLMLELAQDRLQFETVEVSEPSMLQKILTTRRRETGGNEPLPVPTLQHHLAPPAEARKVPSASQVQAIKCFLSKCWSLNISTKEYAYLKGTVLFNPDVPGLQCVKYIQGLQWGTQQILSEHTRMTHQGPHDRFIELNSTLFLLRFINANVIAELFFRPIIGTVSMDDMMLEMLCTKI
ssDAF12 agonist – activates DAF-12 receptor from parasite S. stercoralis; HEK293 ssDAF-12/GRIP1 lit1-tk-luc reporter, luminescence; % of 3 µM dafachronic acid response; activation, % at 6.8 µM; 370,000 tested, 1% active;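 active = activation above the mean over all tested compounds plus 3 SD, cut at about 0.9% in these data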;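 note: 0% = DMSO-only wells and 100% = 3 µM delta7-dafachronic acid wells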
DAX1 conf – NR0B1 (human) inhibition, confirmation. shares compounds with DAX1 inh-1. HEK293T StAR-promoter luciferase reporter, SF-1/DAX-1 repression. inhibition, % at 6.8 µM. 2,400 tested, 87% active. AID 652134;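 active = inhibition above the average of every tested compound plus 3 SD, cut at about 3.8% in these data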;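 note: 0% = DAX-1 cells with DMSO and 100% = no DAX-1 control cells with DMSO; active compounds raise luminescence by relieving repression of the StAR reporter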
Target sequence (P51843 whole entry, looked up): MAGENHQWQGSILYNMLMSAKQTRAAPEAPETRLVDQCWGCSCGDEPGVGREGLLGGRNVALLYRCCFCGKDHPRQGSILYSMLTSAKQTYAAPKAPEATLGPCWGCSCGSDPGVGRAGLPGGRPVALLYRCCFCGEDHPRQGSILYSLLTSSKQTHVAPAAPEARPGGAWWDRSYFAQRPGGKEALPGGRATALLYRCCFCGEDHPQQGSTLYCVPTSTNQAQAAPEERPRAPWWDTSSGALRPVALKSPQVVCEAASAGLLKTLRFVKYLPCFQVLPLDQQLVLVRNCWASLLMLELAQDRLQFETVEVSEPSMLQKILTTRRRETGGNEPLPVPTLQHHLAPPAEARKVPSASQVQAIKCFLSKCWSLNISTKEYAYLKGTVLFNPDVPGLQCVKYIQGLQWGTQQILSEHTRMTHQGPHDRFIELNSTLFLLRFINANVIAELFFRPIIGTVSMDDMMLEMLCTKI
SF1 mutant ctr – counter-screen for DAX1 inhibitors: nonselective inhibitors with SF-1 AF2 mutant | shares compounds with DAX1 inh-1 | HEK293 StAR-luciferase, luminescence | inhibition, % at 6.8 µM | 2,400 tested, 78% active;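 active = inhibition above the mean of all tested compounds plus 3 SD, cut at about 3% in these data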;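 note: 0% = DAX-1 transfected cells with DMSO and 100% = cells without DAX-1 with DMSO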
LXR ag – LXR-beta agonism as hcDAF-12 counter-screen; shares compounds with hcDAF-12 act; HEK293 Gal4-LXR tk-luc reporter, luminescence, 24 h; normalized: DMSO 0%, positive control 100%; activation, % at 6.8 µM; 3,400 tested, under 10 active;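 active = mean percent activation of the reporter above a cutoff set as the average over tested compounds plus their standard deviation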
hcDAF12 conf – hcDAF-12 agonism, confirmation assay; shares compounds with hcDAF-12 act; 3,400 tested, 61% active; activation, % at 6.8 µM; HEK293 hcDAF-12 lit1-tk-luc reporter, luminescence; % of Δ7-dafachronic acid response;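 active = mean activation across triplicate tests above the threshold derived from the earlier primary screen, cut at about 5.5% in these data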;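 note: 0% = DMSO only wells and 100% = 3 µM Δ7-dafachronic acid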
hgDAF12 ag – hgDAF-12 agonism, confirmation assay; shares compounds with hgDAF-12 ag; HEK293 GAL4-hgDAF12 luciferase reporter, agonist mode; percent of butyrate response; activation, % at 6.8 µM; 3,300 tested, 80% active; AID 743050;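 active = mean activation over triplicate wells above the hit cutoff derived from the earlier primary screen, cut at about 11% in these data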;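 note: 0% = DMSO low control and 100% = 2 mM sodium butyrate high control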
LXR ag 2 – activates human LXR-beta, counter-screen for DAF-12 agonists; shares compounds with hgDAF-12 ag; HEK293 Gal4-LXR luciferase reporter, 24 h; activation, % at 6.8 µM; 3,300 tested, under 10 active;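 active = mean activation of the triplicate above a set limit carried over from the primary screen, none filed active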
Active calls of the source: *; x = no result given.

SMILES	hgDAF-12 ag	hcDAF-12 act	DAX1 inh-1	DAX1 inh-2	ssDAF12 agonist	DAX1 conf	SF1 mutant ctr	LXR ag	hcDAF12 conf	hgDAF12 ag	LXR ag 2
COC(=O)[C@]12CCCCC=C1N(Cc1ccc(OC)cc1)C(=O)[C@@H]2CC(=O)NCc1cccc(C(F)(F)F)c1	0.1	-2.2	-0.4	x	-1.7	x	x	x	x	x	x
COc1cc(O)cc(/C=C/c2ccccc2)c1	15.2*	4.0	4.6*	2.1	-0.4	9.3*	5.5*	x	x	16.2*	0.7
CNS(=O)(=O)c1ccc(NC(=O)c2ccoc2C)cc1	2.1	0.8	-0.2	1.1	-1.1	x	x	x	x	x	x
Cc1cccc(C)c1OCc1cc(C(=O)N2CCN(c3ccc(F)cc3)CC2)no1	14.1*	4.8	5.9*	1.6	0.2	4.5*	3.6*	x	x	14.7*	0.6
O=S(=O)(NCc1ccc(Cl)cc1)c1ccc(Br)cc1C1CC[C@@H](O)C1 (stereo partly drawn)	-0.6	0.5	0.5	x	-0.8	x	x	x	x	x	x
CCCCCCCCN1C(=O)[C@@H](CC(=O)N2CCCC2)C[C@@]2(C(=O)OC)C1=C[C@H](COCc1ccccc1)O[C@@H]2C	-2.9	-2.1	-1.7	x	-1.3	x	x	x	x	x	x
O=C(/C=C/Nc1ccccc1F)c1ccc(Br)cc1	16.6*	12.3*	5.2*	3.6	1.5*	13.8*	8.4*	2.3	13.6*	22.6*	1.4
Cc1ccc2nc(-c3ccc(NC(=O)COC(=O)c4ccc(Br)o4)cc3)sc2c1	27.5*	17.7*	6.6*	5.7*	3.0*	9.7*	4.2*	2.0	13.0*	23.9*	1.1
Cn1ccnc1SCC(=O)c1ccc(OC(F)F)cc1	4.9	1.1	0.4	3.1	-0.6	x	x	x	x	x	x
CNc1nc(N2CCc3ccccc32)ncc1F	14.8*	5.8*	5.1*	4.0	0.5	10.5*	5.0*	x	x	14.8*	0.8
CCC(=O)Oc1ccc(C(=O)Nc2ccc3c(c2)OCO3)cc1	22.1*	3.5	5.5*	x	1.7*	12.7*	7.8*	x	x	15.4*	0.8
CCc1ccc(N2CC(C(=O)N3CCN(c4ccc([N+](=O)[O-])cc4)CC3)CC2=O)cc1 (stereo not drawn)	-0.8	-0.6	-0.9	-0.7	-1.3	x	x	x	x	x	x
COCC(=O)N1[C@H](CO)[C@@H](c2ccc(-c3cccnc3)cc2)[C@H]1CN(C)S(=O)(=O)c1ccccc1[N+](=O)[O-]	-3.5	0.1	0.1	x	-0.7	x	x	x	x	x	x
O=C(Nc1cnc2ccccc2c1)c1ccncc1	13.8*	4.6	5.5*	1.1	-0.5	10.6*	7.5*	x	x	14.1*	0.7
Cc1ccc(NC(=O)COC(=O)c2ccc3ncsc3c2)c(C)c1	-2.8	-2.5	-1.3	0.1	-2.0	x	x	x	x	x	x
Cc1cc2c(cc1C)NC(=O)C(C)CN2 (stereo not drawn)	19.6*	12.0*	5.7*	2.6	3.0*	15.8*	7.9*	1.6	11.2*	13.6*	1.1
COc1cccc(C(=O)/C=C2\Sc3ccccc3N2C)c1	28.2*	13.0*	5.4*	1.1	2.6*	11.4*	10.0*	1.7	9.1*	21.6*	1.0
COc1ccc(-c2cc(C)nc3c(-c4ccccc4)cnn23)cc1	13.8*	5.1	11.8*	0.3	0.0	15.5*	7.8*	x	x	8.7	1.5
Cc1ccc(NC(=O)CSc2nccn2Cc2ccco2)c(C)c1	13.6*	7.2*	6.3*	0.5	-0.1	7.8*	3.2*	0.9	7.0*	13.7*	0.6
O=C(Nc1ccccc1)c1ccc(-c2ccccc2)s1	14.2*	2.1	5.4*	4.2	0.7	12.1*	8.5*	x	x	16.8*	0.5
COc1ccc(C(=O)NN=C2CCCC2)cc1	3.0	1.2	-0.3	2.3	-1.4	x	x	x	x	x	x
CS(=O)(=O)c1ccc(C(=O)OCC#CCSc2nnc(-c3cccc4ccccc34)o2)cc1	4.4	-3.2	x	x	-1.6	x	x	x	x	x	x
CCCC/C=C1/[C@H](c2ccc(Cl)cc2)N(Cc2ccc3c(c2)OCO3)C2=N[C@H](c3ccccc3)CC(=O)N21	-1.9	-1.1	0.0	x	-1.7	x	x	x	x	x	x
O=c1c2ccccc2oc2c1oc1ccccc12	15.2*	4.8	6.6*	2.6	0.1	7.3*	6.5*	x	x	12.9*	0.4
COc1ccc(S(=O)(=O)c2ccc(OC)cc2)cc1	-1.3	0.3	-1.1	0.0	-1.3	x	x	x	x	x	x
SMILES	hgDAF-12 ag	hcDAF-12 act	DAX1 inh-1	DAX1 inh-2	ssDAF12 agonist	DAX1 conf	SF1 mutant ctr	LXR ag	hcDAF12 conf	hgDAF12 ag	LXR ag 2
O=C(/C=C/c1ccc(Cl)cc1)Nc1nccs1	24.0*	8.6*	11.1*	0.5	0.8	18.1*	10.4*	1.8	7.7*	20.4*	1.4
OC(c1ccccc1)(c1ccccc1)C1CCN(CCCNc2ccc(Cl)cc2Cl)CC1	-2.1	-2.4	-0.1	x	-1.8	x	x	x	x	x	x
COCCCNC(=O)C[C@H]1C[C@@]2(C(=O)OC)C(=C[C@H](C(C)C)O[C@@H]2C2CC2)N(CCC2=CCCCC2)C1=O	-0.7	-2.3	-0.1	x	-1.4	x	x	x	x	x	x
O=C(Nc1cccc(-c2ccc(N3CCCCC3)nn2)c1)c1ccco1	16.4*	4.8	7.3*	-1.5	1.6*	2.3	3.0*	x	x	13.8*	0.6
COc1ccc2cc(C#N)c(SCC(=O)N3CCCC3)nc2c1	4.2	-2.5	-0.6	-0.3	-1.0	x	x	x	x	x	x
c1ccc2sc(N3CCCCC3)nc2c1	13.3*	1.6	7.8*	2.7	-0.3	9.7*	6.5*	x	x	15.3*	0.6
CCCCN1CC(=O)N2[C@H](C[C@@]3(n4ccc5ccccc54)c4ccccc4N(S(=O)(=O)c4ccccc4)[C@@H]23)C1=O	-0.4	-2.2	-1.3	x	-0.9	x	x	x	x	x	x
N/C(=N\OC(=O)/C=C/c1ccccc1)c1ccccn1	13.4*	7.0*	5.9*	0.7	0.6	11.4*	6.6*	1.1	3.1	13.9*	0.7
N#C/C(=C/c1ccco1)c1nc2ccccc2s1	16.0*	19.7*	4.8*	1.7	4.0*	12.0*	7.7*	1.4	14.3*	21.8*	0.9
